Source: the supplement of paper PMC6555819

How the values were obtained:
Assay in all cases: PBM binding z-score (relative to random genomic background probes); higher = stronger binding; sequences stand for … in GC…GCGATTGACAGCGTAGAATGAAGG
[1] = tested on: FXR:RXRa (NR concentration 270 nM, RXRa partner concentration 90 nM)
Outline: (§1)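 For binding z-scores, the reference was random background probes on custom Agilent 4×180K protein-binding microarrays. These arrays were incubated 1 h with ligand-free nuclear receptor dimers in PBS pH 7.4, 2% milk, 0.02% Triton X-100, 1 mM DTT, 0.2 mg/mL BSA and 0.4 mg/ml salmon testes DNA. Fluorescence was scanned after antibody detection of each partner (one per run) and regression-normalized.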

[2] = tested on: LXRa:RXRa (NR concentration 270 nM, RXRa partner concentration 90 nM)
Outline: as §1

[3] = tested on: LXRa homodimer (NR concentration 270 nM)
Outline: as §1

[4] = tested on: LXRb:RXRa (NR concentration 270 nM, RXRa partner concentration 90 nM)
Outline: as §1

[5] = tested on: LXRb homodimer (NR concentration 270 nM)
Outline: as §1

[6] = tested on: PPARa:RXRa (NR concentration 270 nM, RXRa partner concentration 90 nM)
Outline: as §1

[7] = tested on: PPARg:RXRa (NR concentration 180 nM, RXRa partner concentration 90 nM)
Outline: as §1

[8] = tested on: PPARg:RXRa 270nM:90nM, anti-RXR (NR concentration 270 nM, RXRa partner concentration 90 nM)
Outline: as §1

[9] = tested on: PPARg:RXRa 30nM:10nM, anti-RXR (NR concentration 30 nM, RXRa partner concentration 10 nM)
Outline: as §1

[10] = tested on: PPARg:RXRa 90nM:30nM, anti-RXR (NR concentration 90 nM, RXRa partner concentration 30 nM)
Outline: as §1

[11] = tested on: PPARg:RXRa DBDmut IVT, anti-RXR (DBD mutation: RXRa K156A/R161A, NR concentration 270 nM, RXRa partner concentration 90 nM)
Outline: as §1

[12] = tested on: PPARg:RXRa IVT, anti-PPARg (NR concentration 270 nM, RXRa partner concentration 90 nM)
Outline: as §1

[13] = tested on: PPARg DBDmut:RXRa IVT, anti-PPARg (DBD mutation: PPARg1 K132A/R137A, NR concentration 270 nM, RXRa partner concentration 90 nM)
Outline: as §1

[14] = tested on: PPARg DBDmut IVT, anti-PPARg (DBD mutation: PPARg1 K132A/R137A, NR concentration 270 nM)
Outline: as §1

[15] = tested on: PPARg homodimer (NR concentration 180 nM)
Outline: as §1

[16] = tested on: PXR:RXRa (NR concentration 270 nM, RXRa partner concentration 90 nM)
Outline: as §1

[17] = tested on: PXR homodimer (NR concentration 270 nM)
Outline: as §1

[18] = tested on: RARa:RXR (NR concentration 270 nM, RXRa partner concentration 90 nM)
Outline: as §1

[19] = tested on: RARa homodimer (NR concentration 270 nM)
Outline: as §1

[20] = tested on: RARb:RXRa (NR concentration 270 nM, RXRa partner concentration 90 nM)
Outline: as §1

Row | Sequence | PBM binding z-score [1] | PBM binding z-score [2] | PBM binding z-score [3] | PBM binding z-score [4] | PBM binding z-score [5] | PBM binding z-score [6] | PBM binding z-score [7] | PBM binding z-score [8] | PBM binding z-score [9] | PBM binding z-score [10] | PBM binding z-score [11] | PBM binding z-score [12] | PBM binding z-score [13] | PBM binding z-score [14] | PBM binding z-score [15] | PBM binding z-score [16] | PBM binding z-score [17] | PBM binding z-score [18] | PBM binding z-score [19] | PBM binding z-score [20]
1 | ATCTCTAGGTAAACGTTCAGTGAATCCCGAGGAT | -0.236 | -0.144 | -0.301 | -0.282 | 0.657 | 0.613 | 1.14 | 2.17 | 1.01 | 1.75 | 3.11 | 2.05 | 0.531 | 0.761 | 0.198 | -0.434 | -0.237 | -0.544 | -0.155 | 0.26
2 | TCATATAGGTAAAGGTGAAAGACGAACGATATGA | 1.12 | 1.17 | -0.192 | 1.28 | 0.0599 | 3.09 | 4.19 | 4.4 | 4.5 | 4.66 | 3.92 | 4.19 | 2 | 1.64 | 1.19 | 0.767 | -0.0893 | 1.22 | 0.159 | 1.85
3 | GAAACGAGGGCAAAGTTGATAGCATCTGTCGACG | 1.38 | 1.27 | -0.429 | 1.02 | -0.45 | 4.4 | 7.78 | 7.51 | 7.45 | 8.19 | 5.26 | 5.32 | 0.311 | 0.0519 | 0.722 | 1.32 | 0.236 | 1.98 | 0.209 | 2.38
4 | TTACCAAGGTGTGCTGAGGTCGTTGATCCAACTC | 0.714 | 0.293 | -0.284 | 0.587 | -0.354 | 0.88 | -0.381 | 0.606 | -0.307 | 0.00377 | -0.56 | 0.137 | -0.549 | -0.745 | 0.0378 | 2.18 | 0.694 | 1.18 | -0.699 | 0.629
5 | TCTTGTAGATCAATAGAGGTTAATAAAGTGCGCT | 0.771 | 5.4 | 0.943 | 3.5 | -0.00633 | 1.72 | 0.484 | 1.59 | 2.72 | 2.15 | 1.47 | 1.13 | 0.628 | 0.945 | 0.295 | 2.84 | 0.364 | 1.63 | 0.341 | 0.772
6 | CAAACTAGGTCACCGGAAGGTCAGAGTCCGCATG | 5.32 | 4.74 | 2.63 | 4.09 | 0.598 | 5.96 | 9.65 | 7.46 | 5.57 | 7.33 | 8.5 | 8.94 | 4.78 | 2.92 | 4.96 | 4.71 | 0.703 | 6.14 | 2.03 | 5.31
7 | CTCGAAAGGTCGCGCTCAGGTGAGTATACCAAAC | 5.56 | 4.34 | 0.0163 | 3.5 | 0.0326 | 5.16 | 3.37 | 4.57 | 1.32 | 2.97 | 1.22 | 2.52 | 1.3 | 0.149 | 2.13 | 3.65 | -0.145 | 4.74 | -0.225 | 4.46
8 | TTACCAAGGTGAGCTGAGGTCGTTCATCCAACTC | 1.08 | 1.32 | 0.0661 | 0.862 | -1.08 | 1.68 | 0.347 | 1 | 0.0261 | 0.463 | 1.05 | 2.17 | -0.164 | -0.434 | -0.159 | 5.33 | 0.906 | 1.82 | -0.552 | 1.74
9 | ACTTACGGGTCAACGATGTTATAGCACGCGTATA | 6.28 | 4.04 | 0.405 | 3.64 | 0.787 | 5.53 | 4.83 | 5.13 | 2.07 | 3.75 | 3.44 | 3.78 | 1.72 | 1.54 | 2.59 | 3.49 | 0.444 | 4.41 | 0.951 | 4.09
10 | ACAGACAGGTGAGTGATGGTAACTCAGCTGGACG | 0.332 | 0.668 | -0.354 | -0.409 | -0.477 | -0.213 | 0.554 | -0.115 | -0.0308 | -0.212 | 0.622 | 0.347 | -0.278 | -0.268 | 0.364 | -0.415 | -0.0348 | -0.241 | 0.249 | 0.377
11 | ACTACAGGGTCACTAGGCCAGAGTAGGTACGAAT | 6.17 | 3.51 | -0.237 | 3.18 | 0.0917 | 5.65 | 7.54 | 5.96 | 2.62 | 5.05 | 3.3 | 5.46 | 1.45 | 0.752 | 2.24 | 2.67 | 0.0574 | 3.53 | 0.377 | 4.19
12 | TCAGACACGTGAAGGTAACTCAGGTACGCAGTCG | 0.454 | 1.57 | -0.182 | 0.638 | -0.58 | 0.588 | 0.903 | 1.81 | 3.41 | 2.58 | 2.01 | 0.0169 | -0.15 | -0.175 | 0.0115 | 0.416 | -0.294 | 0.632 | -0.256 | 0.338
13 | ATATGTAGTTTAAGGGTCATTCAGGTTGGTTCGC | 4.61 | 4.11 | 2.99 | 4.07 | 1.53 | 5.03 | 6.25 | 6.64 | 5.02 | 6.74 | 1.53 | 3.45 | 1.66 | 1.44 | 3.5 | 5.01 | 3.06 | 4.34 | 2.87 | 3.42
14 | ATATGTAGGTGAGCTGGGGTCATTCAGACTAGGC | 4.23 | 3.62 | 0.762 | 4.15 | 0.598 | 5.85 | 7.13 | 5.75 | 3.65 | 5.74 | 7.57 | 7.41 | 3.98 | 2.99 | 1.94 | 6.35 | 3.01 | 5.85 | 0.796 | 3.08
